PMC7862700, “An all-to-all approach to the identification of sequence-specific readers for epigenetic DNA modifications on cytosine”

Legend:
Experiment in all cases: DAPPL (digital affinity profiling via proximity ligation, sequencing); 10 mM Tris-HCl pH 7.5, 50 mM NaCl, 1 mM DTT, 4% glycerol, room temperature, 30 min; GST-TFs on glutathione beads, 16-mer random dsDNA library, 0.1% formaldehyde crosslink after washing; high values mean tight binding
FLI1 = biological target: T1, FLI1 (Homo sapiens, UniProt Q01543 1-452); details: protein: recombinant; tags: N-terminal GST; dsDNA, one strand shown
T1 sequence: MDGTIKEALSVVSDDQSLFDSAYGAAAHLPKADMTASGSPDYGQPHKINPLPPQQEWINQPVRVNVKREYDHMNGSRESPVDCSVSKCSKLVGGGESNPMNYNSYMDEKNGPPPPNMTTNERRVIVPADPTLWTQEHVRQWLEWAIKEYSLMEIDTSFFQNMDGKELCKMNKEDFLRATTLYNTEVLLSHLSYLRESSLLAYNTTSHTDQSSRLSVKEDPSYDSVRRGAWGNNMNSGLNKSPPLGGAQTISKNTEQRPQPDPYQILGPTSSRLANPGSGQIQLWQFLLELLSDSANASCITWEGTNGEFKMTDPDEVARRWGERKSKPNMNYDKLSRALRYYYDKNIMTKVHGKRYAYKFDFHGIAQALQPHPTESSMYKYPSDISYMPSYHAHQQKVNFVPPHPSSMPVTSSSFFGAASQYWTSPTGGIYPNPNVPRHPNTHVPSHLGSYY
In short: (§1)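 After expression in yeast as GST fusions, human transcription factors were bound to glutathione beads, DNA-barcoded and mixed with a tag-only sample. The pools were incubated with 200 nmole of a 16-mer random double-stranded DNA library in Tris/NaCl/DTT/glycerol buffer (30 min, room temperature), washed and crosslinked with 0.1% formaldehyde. Proximity ligation with BsaI/T4 ligase ran for 1 h at 37 °C, before PCR amplification and sequencing on an Illumina NextSeq500. Binding signal is a hexamer's read frequency for a factor divided by its frequency for the tag-only sample.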

GABPA = biological target: T2, GABPA (Homo sapiens, UniProt Q06546 1-454); details: protein: recombinant; tags: N-terminal GST; dsDNA, one strand shown
T2 sequence: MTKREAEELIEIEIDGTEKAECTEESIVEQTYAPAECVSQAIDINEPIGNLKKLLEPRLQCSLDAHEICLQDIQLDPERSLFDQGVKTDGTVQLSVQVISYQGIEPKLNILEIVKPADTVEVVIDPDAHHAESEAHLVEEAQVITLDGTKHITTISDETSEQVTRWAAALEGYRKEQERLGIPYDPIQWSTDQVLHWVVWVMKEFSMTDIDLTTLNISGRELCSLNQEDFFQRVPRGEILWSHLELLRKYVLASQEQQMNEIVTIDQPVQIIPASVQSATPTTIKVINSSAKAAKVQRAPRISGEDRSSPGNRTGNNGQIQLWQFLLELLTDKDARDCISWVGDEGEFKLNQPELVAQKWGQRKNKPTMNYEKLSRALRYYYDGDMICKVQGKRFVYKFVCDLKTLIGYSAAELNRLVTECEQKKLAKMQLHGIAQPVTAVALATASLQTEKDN
In short: as §1

ERG = biological target: T3, ERG (Homo sapiens, UniProt P11308 1-479); details: protein: recombinant; tags: N-terminal GST; dsDNA, one strand shown
T3 sequence: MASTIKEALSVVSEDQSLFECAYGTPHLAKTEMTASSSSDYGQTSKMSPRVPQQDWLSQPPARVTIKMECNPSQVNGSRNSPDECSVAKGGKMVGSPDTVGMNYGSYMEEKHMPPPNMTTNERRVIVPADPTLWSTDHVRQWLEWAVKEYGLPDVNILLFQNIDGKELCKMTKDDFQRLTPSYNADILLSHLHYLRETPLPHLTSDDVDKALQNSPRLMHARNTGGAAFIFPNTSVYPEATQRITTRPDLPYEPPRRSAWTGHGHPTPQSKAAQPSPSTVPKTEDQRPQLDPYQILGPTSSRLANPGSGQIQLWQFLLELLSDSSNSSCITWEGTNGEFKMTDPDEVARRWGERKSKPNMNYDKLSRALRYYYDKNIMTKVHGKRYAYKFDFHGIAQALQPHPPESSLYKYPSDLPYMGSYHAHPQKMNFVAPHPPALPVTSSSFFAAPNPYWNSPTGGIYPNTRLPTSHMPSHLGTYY
In short: as §1

ETV5 = ETV5 (Homo sapiens, UniProt P41161 1-510); details: protein: recombinant; tags: N-terminal GST; dsDNA, one strand shown
Chain of ETV5 (P41161 whole entry): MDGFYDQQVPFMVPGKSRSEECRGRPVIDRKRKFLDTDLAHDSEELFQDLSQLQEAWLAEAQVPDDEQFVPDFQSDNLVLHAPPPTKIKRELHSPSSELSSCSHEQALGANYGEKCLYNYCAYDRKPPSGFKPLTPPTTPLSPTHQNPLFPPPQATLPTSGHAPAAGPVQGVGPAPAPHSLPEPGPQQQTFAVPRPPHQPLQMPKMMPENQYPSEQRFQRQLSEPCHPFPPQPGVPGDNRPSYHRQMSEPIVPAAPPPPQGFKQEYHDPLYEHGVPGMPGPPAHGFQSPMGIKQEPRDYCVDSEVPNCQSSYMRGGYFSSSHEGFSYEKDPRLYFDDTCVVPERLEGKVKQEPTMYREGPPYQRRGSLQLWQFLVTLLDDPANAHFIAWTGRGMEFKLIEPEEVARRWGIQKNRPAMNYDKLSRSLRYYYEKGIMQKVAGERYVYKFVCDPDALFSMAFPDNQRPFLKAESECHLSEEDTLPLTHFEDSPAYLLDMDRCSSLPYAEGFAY
In short: as §1

HSF1 = HSF1 (Homo sapiens, UniProt Q00613 1-529); details: protein: recombinant; tags: N-terminal GST; chain copies: 3; dsDNA, one strand shown
Chain of HSF1 (Q00613 whole entry): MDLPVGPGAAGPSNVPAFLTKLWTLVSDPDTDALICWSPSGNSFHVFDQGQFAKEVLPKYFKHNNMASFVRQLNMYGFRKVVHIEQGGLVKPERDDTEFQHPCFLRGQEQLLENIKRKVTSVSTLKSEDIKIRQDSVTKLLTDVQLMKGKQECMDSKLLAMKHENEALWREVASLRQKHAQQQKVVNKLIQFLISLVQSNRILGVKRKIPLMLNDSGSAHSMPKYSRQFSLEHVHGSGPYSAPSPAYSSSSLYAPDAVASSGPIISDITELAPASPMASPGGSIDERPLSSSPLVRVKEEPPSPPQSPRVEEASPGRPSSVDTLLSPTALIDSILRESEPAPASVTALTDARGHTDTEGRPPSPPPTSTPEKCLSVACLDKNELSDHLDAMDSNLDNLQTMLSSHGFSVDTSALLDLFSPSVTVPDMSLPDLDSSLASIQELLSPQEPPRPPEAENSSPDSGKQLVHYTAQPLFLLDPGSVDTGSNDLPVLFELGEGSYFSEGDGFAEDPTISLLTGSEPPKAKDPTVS
In short: as §1

SPIC = biological target: T4, SPIC (Homo sapiens, UniProt Q8N5J4 1-248); details: protein: recombinant; tags: N-terminal GST; dsDNA, one strand shown
T4 sequence: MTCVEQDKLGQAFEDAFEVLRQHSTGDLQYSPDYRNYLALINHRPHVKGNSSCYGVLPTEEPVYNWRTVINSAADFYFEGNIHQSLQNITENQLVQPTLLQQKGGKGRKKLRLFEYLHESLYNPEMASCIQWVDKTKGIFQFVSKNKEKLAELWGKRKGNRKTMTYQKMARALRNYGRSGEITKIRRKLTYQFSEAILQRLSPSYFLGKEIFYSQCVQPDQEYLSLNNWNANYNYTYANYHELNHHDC
In short: as §1

ELF4 = ELF4 (Homo sapiens, UniProt Q99607 1-663); details: protein: recombinant; tags: N-terminal GST; dsDNA, one strand shown
Chain of ELF4 (Q99607 whole entry): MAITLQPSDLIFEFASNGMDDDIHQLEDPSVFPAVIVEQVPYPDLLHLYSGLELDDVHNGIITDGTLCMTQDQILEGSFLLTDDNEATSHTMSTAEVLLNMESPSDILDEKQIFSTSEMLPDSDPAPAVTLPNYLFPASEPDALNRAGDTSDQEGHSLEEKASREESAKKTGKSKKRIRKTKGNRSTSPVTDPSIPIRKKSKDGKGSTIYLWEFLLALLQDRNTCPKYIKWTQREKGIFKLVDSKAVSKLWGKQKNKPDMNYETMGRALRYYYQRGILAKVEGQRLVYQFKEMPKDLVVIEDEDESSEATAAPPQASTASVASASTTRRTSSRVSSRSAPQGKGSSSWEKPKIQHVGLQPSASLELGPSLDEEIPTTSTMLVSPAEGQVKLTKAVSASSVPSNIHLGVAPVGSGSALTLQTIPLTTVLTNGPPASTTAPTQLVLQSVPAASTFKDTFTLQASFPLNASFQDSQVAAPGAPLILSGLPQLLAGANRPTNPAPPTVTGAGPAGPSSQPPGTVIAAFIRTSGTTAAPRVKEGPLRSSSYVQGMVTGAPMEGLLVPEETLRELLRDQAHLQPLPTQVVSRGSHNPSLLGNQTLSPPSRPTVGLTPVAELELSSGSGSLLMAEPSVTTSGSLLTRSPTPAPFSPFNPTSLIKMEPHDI
In short: as §1

ELK4 = biological target: T5, ELK4 (Homo sapiens, UniProt P28324-2 1-405); details: protein: recombinant; tags: N-terminal GST; dsDNA, one strand shown
T5 sequence: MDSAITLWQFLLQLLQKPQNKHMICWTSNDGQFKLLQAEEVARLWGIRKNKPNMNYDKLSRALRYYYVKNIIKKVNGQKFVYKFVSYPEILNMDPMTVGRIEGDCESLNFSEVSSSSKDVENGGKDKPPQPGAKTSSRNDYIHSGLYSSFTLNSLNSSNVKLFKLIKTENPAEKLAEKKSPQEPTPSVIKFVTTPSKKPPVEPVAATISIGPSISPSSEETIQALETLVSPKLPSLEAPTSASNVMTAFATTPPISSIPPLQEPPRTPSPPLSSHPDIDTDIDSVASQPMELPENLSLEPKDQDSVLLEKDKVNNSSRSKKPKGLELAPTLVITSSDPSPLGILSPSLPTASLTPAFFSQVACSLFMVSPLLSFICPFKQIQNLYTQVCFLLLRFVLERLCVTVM
In short: as §1

ETV2 = biological target: T6, ETV2 (Homo sapiens, UniProt O00321 1-342); details: protein: recombinant; tags: N-terminal GST; dsDNA, one strand shown
T6 sequence: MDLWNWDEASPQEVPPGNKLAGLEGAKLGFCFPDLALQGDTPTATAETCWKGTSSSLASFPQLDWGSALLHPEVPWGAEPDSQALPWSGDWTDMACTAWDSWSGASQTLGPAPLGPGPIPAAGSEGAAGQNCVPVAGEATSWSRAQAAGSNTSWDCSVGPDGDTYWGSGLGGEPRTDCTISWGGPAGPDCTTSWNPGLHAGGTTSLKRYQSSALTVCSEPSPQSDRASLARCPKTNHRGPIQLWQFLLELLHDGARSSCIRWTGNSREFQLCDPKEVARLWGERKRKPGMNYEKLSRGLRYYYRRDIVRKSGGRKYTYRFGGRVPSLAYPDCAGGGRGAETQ
In short: as §1

ELF3 = biological target: T7, ELF3 (Homo sapiens, UniProt P78545 1-371); details: protein: recombinant; tags: N-terminal GST; dsDNA, one strand shown
T7 sequence: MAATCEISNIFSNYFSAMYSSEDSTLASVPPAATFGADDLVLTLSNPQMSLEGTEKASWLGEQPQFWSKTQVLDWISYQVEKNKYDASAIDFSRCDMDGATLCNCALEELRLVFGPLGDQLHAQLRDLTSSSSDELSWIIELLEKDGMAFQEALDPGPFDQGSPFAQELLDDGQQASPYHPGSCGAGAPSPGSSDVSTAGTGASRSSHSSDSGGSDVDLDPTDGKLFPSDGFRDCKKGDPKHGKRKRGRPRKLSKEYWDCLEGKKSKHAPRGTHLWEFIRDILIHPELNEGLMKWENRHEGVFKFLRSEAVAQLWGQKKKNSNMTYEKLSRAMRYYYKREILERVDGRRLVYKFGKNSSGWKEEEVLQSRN
In short: as §1

CRX = CRX (Homo sapiens, UniProt O43186 1-299); details: protein: recombinant; tags: N-terminal GST; dsDNA, one strand shown
Chain of CRX (O43186 whole entry): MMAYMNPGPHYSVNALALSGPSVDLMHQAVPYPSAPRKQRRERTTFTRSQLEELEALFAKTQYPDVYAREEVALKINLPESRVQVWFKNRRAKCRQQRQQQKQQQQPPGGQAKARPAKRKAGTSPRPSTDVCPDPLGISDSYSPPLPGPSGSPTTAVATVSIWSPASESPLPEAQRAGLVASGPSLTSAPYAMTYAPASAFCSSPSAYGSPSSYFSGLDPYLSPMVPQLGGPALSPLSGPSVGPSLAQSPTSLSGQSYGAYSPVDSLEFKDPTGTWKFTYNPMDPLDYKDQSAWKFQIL
In short: as §1

ETV1 = ETV1 (Homo sapiens, UniProt P50549 1-477); details: protein: recombinant; tags: N-terminal GST; dsDNA, one strand shown
Chain of ETV1 (P50549 whole entry): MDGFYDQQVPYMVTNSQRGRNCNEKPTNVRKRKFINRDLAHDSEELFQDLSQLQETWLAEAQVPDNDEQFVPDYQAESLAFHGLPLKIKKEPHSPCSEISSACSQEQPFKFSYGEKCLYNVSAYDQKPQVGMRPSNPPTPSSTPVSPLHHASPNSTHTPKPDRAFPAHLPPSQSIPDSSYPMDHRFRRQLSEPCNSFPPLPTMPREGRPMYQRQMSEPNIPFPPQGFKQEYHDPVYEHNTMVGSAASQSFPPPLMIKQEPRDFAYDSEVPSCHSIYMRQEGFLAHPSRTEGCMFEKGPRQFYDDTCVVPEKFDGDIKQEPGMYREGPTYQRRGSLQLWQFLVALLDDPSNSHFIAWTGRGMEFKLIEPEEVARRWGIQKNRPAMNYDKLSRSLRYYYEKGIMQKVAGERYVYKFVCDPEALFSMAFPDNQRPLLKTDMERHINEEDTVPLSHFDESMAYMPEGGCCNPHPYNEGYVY
In short: as §1

ELK1 = biological target: T8, ELK1 (Homo sapiens, UniProt P19419 1-428); details: protein: recombinant; tags: N-terminal GST; dsDNA, one strand shown
T8 sequence: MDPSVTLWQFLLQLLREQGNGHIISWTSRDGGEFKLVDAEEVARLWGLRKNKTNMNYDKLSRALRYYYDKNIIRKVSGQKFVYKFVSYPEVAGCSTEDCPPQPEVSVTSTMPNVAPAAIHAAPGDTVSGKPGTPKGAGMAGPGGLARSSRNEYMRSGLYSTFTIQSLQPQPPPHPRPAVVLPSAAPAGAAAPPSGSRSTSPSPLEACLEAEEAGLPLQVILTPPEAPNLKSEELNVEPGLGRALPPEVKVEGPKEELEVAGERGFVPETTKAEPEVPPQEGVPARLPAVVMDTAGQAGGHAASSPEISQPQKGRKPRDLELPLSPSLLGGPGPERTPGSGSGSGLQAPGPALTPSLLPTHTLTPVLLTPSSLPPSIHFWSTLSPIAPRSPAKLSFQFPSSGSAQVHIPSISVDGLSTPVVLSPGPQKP
In short: as §1

ELF1 = ELF1 (Homo sapiens, UniProt P32519 1-619); details: protein: recombinant; tags: N-terminal GST; dsDNA, one strand shown
Chain of ELF1 (P32519 whole entry): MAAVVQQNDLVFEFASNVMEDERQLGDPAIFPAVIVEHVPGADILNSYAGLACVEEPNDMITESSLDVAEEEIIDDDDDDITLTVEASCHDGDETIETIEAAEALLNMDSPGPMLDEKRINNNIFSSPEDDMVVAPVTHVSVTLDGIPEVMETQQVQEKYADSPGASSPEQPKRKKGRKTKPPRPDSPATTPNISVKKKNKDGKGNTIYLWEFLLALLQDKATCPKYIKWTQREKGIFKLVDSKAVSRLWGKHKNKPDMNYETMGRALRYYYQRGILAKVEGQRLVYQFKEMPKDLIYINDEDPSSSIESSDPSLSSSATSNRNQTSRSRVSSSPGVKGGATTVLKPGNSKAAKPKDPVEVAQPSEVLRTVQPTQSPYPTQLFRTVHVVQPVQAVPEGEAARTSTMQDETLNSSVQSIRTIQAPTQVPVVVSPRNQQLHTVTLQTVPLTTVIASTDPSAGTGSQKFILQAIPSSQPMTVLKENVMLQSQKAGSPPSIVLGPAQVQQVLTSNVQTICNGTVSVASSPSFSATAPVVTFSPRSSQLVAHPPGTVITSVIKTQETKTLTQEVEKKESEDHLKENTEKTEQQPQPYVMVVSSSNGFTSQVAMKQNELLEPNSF
In short: as §1

SPIB = SPIB (Homo sapiens, UniProt Q01892 1-262); details: protein: recombinant; tags: N-terminal GST; dsDNA, one strand shown
Chain of SPIB (Q01892 whole entry): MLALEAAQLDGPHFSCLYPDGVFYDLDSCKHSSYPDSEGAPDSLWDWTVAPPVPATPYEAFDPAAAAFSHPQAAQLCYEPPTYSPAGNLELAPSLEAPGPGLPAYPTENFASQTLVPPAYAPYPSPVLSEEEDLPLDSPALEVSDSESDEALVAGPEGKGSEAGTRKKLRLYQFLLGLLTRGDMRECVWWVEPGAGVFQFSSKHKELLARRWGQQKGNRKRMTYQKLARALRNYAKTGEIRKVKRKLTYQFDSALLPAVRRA
In short: as §1

ELK3 = biological target: T9, ELK3 (Homo sapiens, UniProt P41970 1-407); details: protein: recombinant; tags: N-terminal GST; dsDNA, one strand shown
T9 sequence: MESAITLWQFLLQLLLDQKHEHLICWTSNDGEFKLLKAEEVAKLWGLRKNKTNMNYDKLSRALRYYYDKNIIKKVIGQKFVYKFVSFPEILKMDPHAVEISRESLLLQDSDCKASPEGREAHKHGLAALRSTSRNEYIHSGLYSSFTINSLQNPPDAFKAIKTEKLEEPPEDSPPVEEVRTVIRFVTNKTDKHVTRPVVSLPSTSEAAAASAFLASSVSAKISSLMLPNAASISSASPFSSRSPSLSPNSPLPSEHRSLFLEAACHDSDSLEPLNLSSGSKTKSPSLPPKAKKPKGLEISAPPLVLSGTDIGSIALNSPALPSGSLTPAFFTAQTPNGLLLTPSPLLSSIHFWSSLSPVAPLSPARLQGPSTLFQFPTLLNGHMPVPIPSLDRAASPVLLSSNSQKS
In short: as §1

ATCGTT was tested, and the binding signal (FLI1) was 1.08 fold enrichment (6-mer frequency, TF over GST control), the binding signal (GABPA) was 1.01 fold enrichment (6-mer frequency, TF over GST control) and the binding signal (ERG) was 1.02 fold enrichment (6-mer frequency, TF over GST control). The binding signal (ETV5) was 1 fold enrichment (6-mer frequency, TF over GST control), the binding signal (HSF1) was 1.02 fold enrichment (6-mer frequency, TF over GST control) and the binding signal (SPIC) was 1.03 fold enrichment (6-mer frequency, TF over GST control). For the same sequence, the binding signal (ELF4) was 1.04 fold enrichment (6-mer frequency, TF over GST control), the binding signal (ELK4) was 1.12 fold enrichment (6-mer frequency, TF over GST control) and the binding signal (ETV2) was 1.13 fold enrichment (6-mer frequency, TF over GST control). For the same sequence, the binding signal (ELF3) was 1.03 fold enrichment (6-mer frequency, TF over GST control), the binding signal (CRX) was 1.14 fold enrichment (6-mer frequency, TF over GST control) and the binding signal (ETV1) was 1.06 fold enrichment (6-mer frequency, TF over GST control).

With AATCGA the binding signal (FLI1) was 1 fold enrichment (6-mer frequency, TF over GST control), the binding signal (ELK1) was 1.06 fold enrichment (6-mer frequency, TF over GST control) and the binding signal (GABPA) was 1.07 fold enrichment (6-mer frequency, TF over GST control). For the same sequence, the binding signal (ERG) was 1.02 fold enrichment (6-mer frequency, TF over GST control), the binding signal (ELF1) was 1.03 fold enrichment (6-mer frequency, TF over GST control) and the binding signal (SPIB) was 1.07 fold enrichment (6-mer frequency, TF over GST control). The binding signal (ELK3) was 1.12 fold enrichment (6-mer frequency, TF over GST control), the binding signal (ETV5) was 1.05 fold enrichment (6-mer frequency, TF over GST control) and the binding signal (HSF1) was 1.38 fold enrichment (6-mer frequency, TF over GST control). The binding signal (SPIC) was 1.11 fold enrichment (6-mer frequency, TF over GST control), the binding signal (ELF4) was 1.03 fold enrichment (6-mer frequency, TF over GST control) and the binding signal (ELK4) was 1.03 fold enrichment (6-mer frequency, TF over GST control). For the same sequence, the binding signal (ELF3) was 1.11 fold enrichment (6-mer frequency, TF over GST control) and the binding signal (CRX) was 1.2 fold enrichment (6-mer frequency, TF over GST control).
